Shown are actives, neighbours in structure and some others; about 2.9% of the full set was active somewhere.
PLCg1 inh: PLC-gamma1 enzyme inhibitors, primary screen, biochemical, fluorescence, purified enzyme | 1-phosphatidylinositol 4,5-bisphosphate phosphodiesterase gamma-1 (Homo sapiens), P19174 | fluorogenic substrate | inhibition, % at 12.2 µM | actives 0.84% (n = 370,000); in the data active = inhibition above about 9.5%
KLK7 zymogen act: proKLK7 zymogen activators, primary screen, biochemical, fluorescence intensity | purified proKLK7, EDANS-DABCYL substrate fluorescence; 100% is mature enzyme control, 0% vehicle | activation, % at 7 µM | actives 0.9% (n = 370,000) | AID 652039, 2013;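 active = activation above the mean of all tested compounds plus 3 SD, computed per campaign excluding outliers beyond control limits, cut at about 13% in these data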
PLC-beta3 inh: human PLC-beta3 inhibitors, primary screen, biochemical, fluorescence. 1-phosphatidylinositol 4,5-bisphosphate phosphodiesterase beta-3 (Homo sapiens), Q01970. Purified PLC-beta3, fluorogenic substrate. inhibition, % at 12.2 µM. actives 0.18% (n = 370,000);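 also: 0% = median of compound wells on plate and 100% = full blocker control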
ADAM17 inh: ADAM17 inhibitors, primary screen, biochemical, QFRET | Disintegrin and metalloproteinase domain-containing protein 17 (Homo sapiens), P78536 | recombinant ADAM17, EDANS/DABCYL FRET peptide cleavage | inhibition, % at 6.95 µM | actives 0.83% (n = 370,000) | AID 720648, 2013;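 active = inhibition above the mean of compounds lying between control limits plus 3 SD, set per campaign, cut at about 8.5% in these data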;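 also: 0% = DMSO-only wells as the low control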
ADAM10 inh: human ADAM10 inhibitors, primary screen, biochemical, QFRET, HTS. Disintegrin and metalloproteinase domain-containing protein 10 (Homo sapiens), O14672. recombinant ADAM10, EDANS/DABCYL FRET peptide cleavage, 3 h. inhibition, % at 7 µM. actives 0.62% (n = 370,000). AID 720582, 2013;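 active = inhibition above a per-campaign cutoff equal to the mean of compounds falling between control-based bounds plus 3 SD, cut at about 20% in these data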;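 also: 0% = DMSO wells while the 100% control is not disclosed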
ADAM10 ctr: ADAM10 inhibitors, counter-screen for ADAM17 exosite inhibitor project, biochemical, FRET, human ADAM10 | recombinant ADAM10, EDANS/DABCYL FRET peptide cleavage, 3 h | AID 743256, 2014 | inhibition, % at 6.95 µM | shares compounds with ADAM17 inh | actives 47% (n = 2,900);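 active = mean inhibition over the triplicate runs exceeds the activity threshold set in the earlier primary screen, cut at about 20% in these data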;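 also: 0% = DMSO wells and 100% = marimastat wells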
ADAM17 confirm: ADAM17 inhibitors, hit retest, confirmation, biochemical, QFRET peptide cleavage | shares compounds with ADAM17 inh | recombinant ADAM17, EDANS/DABCYL QFRET peptide cleavage | inhibition, % at 6.95 µM | AID 743257, 2014 | actives 65% (n = 2,900);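 active = mean inhibition across replicates above the hit cutoff set in the primary screen, cut at about 8.5% in these data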;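 also: 0% = DMSO wells and 100% = marimastat wells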
PLCgamma1 ctr: PLC-gamma1 enzyme inhibitors, counter-screen for PLC-beta3 inhibitor project, biochemical, fluorescence; shares compounds with PLCg1 inh; purified PLC-gamma1, fluorogenic substrate; inhibition, % at 12.3 µM; actives 3.1% (n = 3,300); in the data active = inhibition above about 9.5%
PLCbeta3 conf: PLC-beta3 inhibitor confirmation, biochemical, fluorescence, purified enzyme | fluorogenic substrate fluorescence | inhibition, % at 12.3 µM | actives 1% (n = 3,300) | shares compounds with PLCg1 inh
The depositor's hits bear a star; . = no result shown. Rule as the data show it, unless noted: active = inhibition above about 11%; inactive = the rest.

SMILES | PLCg1 inh | KLK7 zymogen act | PLC-beta3 inh | ADAM17 inh | ADAM10 inh | ADAM10 ctr | ADAM17 confirm | PLCgamma1 ctr | PLCbeta3 conf
Cc1ccc(C(=O)NC2CCCCN(C(C)C)C2=O)cc1 (stereo not drawn) | -2 | -1 | 2 | -3 | -2 | . | . | . | .
CC(C)CC(=O)NC(=S)Nc1nc(-c2cccc3ccccc23)cs1 | 16* | 1 | 6 | 14* | 20 | 17 | 8 | -2 | -5
Cc1ccc(NC(=O)c2cc(-c3ccco3)on2)cc1C | -10 | 2 | -25 | -18 | -49 | . | . | . | .
O=C(O)CNC(=O)C1(NC(=O)OCc2ccccc2)CCCC1 | 8 | 0 | 17* | 8.7* | 6 | 1 | 3 | -3 | 0
COc1ccc(Cl)cc1NC(=O)c1nnn(CC(=O)Nc2ccc(C)c(C)c2)c1N | 9.7* | 0 | -5 | 11* | 8 | -6 | 2 | -19 | -18
COc1ccc(CN(CCN2CCOCC2)C(=O)c2ccccc2C)cc1OC | -2 | 0 | -2 | -4 | -4 | . | . | . | .
COc1cccc2cc(/C(=N/O)c3ccc(Br)cc3)oc12 | 5 | 1 | -3 | 12* | 13 | 16 | 11* | . | .
CN(Cc1ccccc1)C(=O)c1ccc(NC(=O)Cc2ccc(NC(=O)C3CCCN(C(=O)C4CCC4)C3)cc2)cc1 (stereo not drawn) | 1 | 0 | -2 | 0 | 2 | . | . | . | .
COc1ccccc1CCn1cnc(-c2ccccc2OC)c1CC(C)C | 2 | 0 | 4 | 4 | 6 | . | . | . | .
Cc1nn2cc(-c3ccc(Cl)cc3)nc2s1 | 4 | 1 | 6 | 0 | 5 | . | . | . | .
COC(=O)[C@]12C[C@H](CC(=O)NCCc3ccccc3OC)C(=O)N(Cc3ccc(Cl)cc3Cl)C1=C[C@H](C1CCCC1)O[C@@H]2C | 1 | 0 | 4 | -1 | 2 | . | . | . | .
Cc1ccc(C)c(S(=O)(=O)N(C)Cc2cccs2)c1 | 8 | 0 | 0 | 8.8* | -1 | 23* | 12* | . | .
OC(CN1CCN(c2ncc(C(F)(F)F)cc2Cl)CC1)c1ccccc1 (stereo not drawn) | 13* | 0 | 2 | 10* | 3 | -7 | -3 | -6 | -4
COc1cc(NC(=O)Nc2cccc3cccnc23)cc(OC)c1OC | 15* | 0 | 2 | 13* | 13 | 7 | 7 | -5 | -2
O=C(OCCO)c1c(-c2ccccc2)oc2c1C(OCCO)CCC2 (stereo not drawn) | -3 | 1 | -6 | -10 | -25 | . | . | . | .
COC(=O)[C@]12C[C@H](CC(=O)NCCC(C)C)C(=O)N(CCc3ccc(OC)c(OC)c3)C1=C[C@H](COCc1ccccc1)O[C@@H]2C | 0 | 1 | -1 | -1 | 7 | . | . | . | .
CCOc1ccc(NC(=O)CC2SC(=O)N(c3ccccc3)C2=O)cc1 (stereo not drawn) | 9.9* | 0 | 4 | 9.6* | 15 | 14 | 41* | -9 | -7
COc1ccc(C2=NN(C(=O)CSC3=NN4CCCC(=O)N=C4S3)C(c3cccc(OC)c3OC)C2)cc1 (stereo not drawn) | 9.7* | 0 | 7 | 10* | 13 | -3 | 0 | -4 | -6
CCc1nc2ccc(C(=O)Nc3ccc(NC(C)=O)cc3)cn2c1N(C)CCCc1ccccc1 | -15 | -1 | -27 | 3 | 11 | . | . | . | .
COc1ccc(S(=O)(=O)N2CCOCC2)cc1NC(=O)CN1C(=O)NC(C)(C2CC2)C1=O (stereo not drawn) | -1 | 0 | -3 | 0 | 4 | . | . | . | .
C[C@H]1CN([C@@H](C)CO)C(=O)CCCn2cc(nn2)CO[C@@H]1CN(C)C(=O)Cc1ccccc1 | 2 | 0 | 3 | -3 | -7 | . | . | . | .
Cc1ccc(C)c(N2N=C(C(=O)Nc3cccc(S(=O)(=O)N4CCCCC4)c3)CCC2=O)c1 | 4 | -1 | 0 | 13* | 12 | 9 | 6 | . | .
COc1ccc(/C(O)=C2/C(=O)C(=O)N(CC3CCCO3)C2c2cccc(O)c2)cc1 (stereo not drawn) | 9.6* | 5 | -1 | 8.8* | 4 | 7 | 6 | -2 | -7
CC1CCN(S(=O)(=O)c2ccc3c(c2)N(CC(=O)NCCCN2C(C)CCCC2C)C(=O)CO3)CC1 (stereo not drawn) | 11* | 0 | -6 | 14* | 2 | 0 | 8 | -6 | -2
COc1cccc(-c2noc(C(C)n3nc(C)c([N+](=O)[O-])c3C)n2)c1 (stereo not drawn) | 11* | 0 | 8 | 13* | 16 | 13 | 6 | -6 | -3
SMILES | PLCg1 inh | KLK7 zymogen act | PLC-beta3 inh | ADAM17 inh | ADAM10 inh | ADAM10 ctr | ADAM17 confirm | PLCgamma1 ctr | PLCbeta3 conf
COc1ccc(NCC(=O)Nc2ccc(Br)cc2F)c(OC)c1 | -12 | 0 | -27 | 10* | 5 | 27* | 9.3* | . | .
O=C(O)c1ccccc1NSc1ccccc1[N+](=O)[O-] | -7 | 0 | -7 | -6 | -23 | . | . | . | .
O=C(O)c1ccc2c(c1)C(=O)N(c1ccccc1-c1ccccc1)C2=O | 1 | 1 | -7 | 0 | -3 | . | . | . | .
COc1ccc(CN(C(=O)c2oc3cc(C)c(C)cc3c2C)C2CCS(=O)(=O)C2)cc1OC (stereo not drawn) | 4 | 0 | -6 | 9.7* | 6 | 13 | 9.4* | . | .
Cc1cc(C)c(S(=O)(=O)N2CCCOC2CNC(=O)C(=O)NCCc2c[nH]c3ccccc23)c(C)c1 (stereo not drawn) | 0 | -1 | 3 | 8.6* | 16 | 20* | 12* | . | .
O=C(C[C@@H]1C/C=C\CCC(=O)OC[C@@H]2CCCN2C1=O)N[C@@H](CO)Cc1ccccc1 | 13* | 1 | 12* | 8.9* | 3 | 4 | 3 | 6 | 1
COc1ccc(CCC(=O)N(C)CC(=O)Nc2ccc(N3CCOCC3)cc2)cc1 | 1 | 0 | 2 | 0 | 7 | . | . | . | .
Cc1cccc(-n2c(Cc3ccccc3)nnc2SCC(=O)N2CCOCC2)c1 | 14* | 0 | 4 | 12* | 15 | -2 | 3 | -5 | -3
CCC[C@H]1[C@@H](NC(=O)c2cccc(Cl)c2)CC[C@@]23CCCN2C(=O)CCC[C@@H]13 | -2 | . | 4 | -1 | 2 | . | . | . | .

Assay outcomes (PubChem)
